Common to all, as to assay: NCI-60 one-dose screen, 48 h (100 = growth as untreated, 0 = no growth, -100 = all killed)
Conditions in all cases: 10 µM

Assay [1] concerns DU-145 prostate.
The subject of assay [2] is K-562 leukemia.
Assay [3] deals with MALME-3M melanoma.
Assay [4] deals with MDA-MB-231 breast.
For assay [5], the system named is RXF 393 renal.
Assay [6] has as its system SF-268 CNS.
For assay [7], the system named is SF-295 CNS.
Assay [8] deals with SF-539 CNS.
For assay [9], the system named is UACC-257 melanoma.
In assay [10] the test system is M14 melanoma.
Assay [11] concerns HCT-15 colon.
The subject of assay [12] is HT29 colon.
In assay [13] the test system is SNB-75 CNS.
Assay [14] concerns SNB-19 CNS.
Assay [15] concerns U251 CNS.
Assay [16] relates to PC-3 prostate.
In assay [17] the test system is SK-MEL-5 melanoma.
Assay [18] deals with UACC-62 melanoma.
Assay [19] concerns LOX IMVI melanoma.
The subject of assay [20] is SK-MEL-28 melanoma.

Growth data for 14 compounds are collected here from PubChem BioAssay (NCI).

SMILES strings stand for the structures. Compounds without any hit were thinned out: in the full panel of roughly 83,000, 20% have a hit.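 The endpoint reported here, percent growth, reads 100 for growth as untreated, 0 for no net growth and -100 for all cells dead.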 A number with no mark means an inactive call. The source made the active and inactive calls. Rule for the calls: active = growth percent below 10; inactive = the rest.

In the case of `O=C(CCCC(=O)N/N=C/c1cc(Cl)ccc1O)N/N=C\c1cc(Cl)ccc1O`, the growth in assay [1] was 42.9%; in assay [2], 13.9%; in assay [3], 31.2%; in assay [4], 37.5%; in assay [5], 39.2%; in [6], 26.4%. Also, the growth in [7] was -5.9% (active); in assay [8], 14.1%; in assay [9] it was -1.55% (active); in [10], 12.9%; in assay [11], 28.1%; in assay [12] it was 55.4%. Moreover, the growth is 58.9% in assay [13]; 48.1% in [14]; 21% in [15]; 24% in assay [16]; -1.89% (active) in assay [17]; -16.9% (active) in assay [18]. Besides, the growth in assay [19] is 7.26% (active); in [20] it was 35.8%.
`O=C(Nc1ccc(Oc2ccc(Nc3nc4ccccc4s3)cc2)cc1)Nc1ccc(Cl)c(Cl)c1`: the growth was 39.1% in [1]; 21.9% in assay [2]; 47.9% in assay [3]; 22.8% in assay [4]; 56.5% in assay [5]; 35.9% in assay [6]. Further, the growth is 17.8% in [7]; 50.9% in [8]; 61.3% in assay [9]; 26.3% in assay [10]; 20.7% in [11]; 31.7% in assay [12]. Besides, the growth in assay [13] was 44.1%; in assay [14], 27.1%; in assay [15], 29.5%; in assay [16], 23.4%; in [17], 34.3%; in assay [18] it was 21.1%. Further, the growth in assay [19] was 26.2%; in assay [20] it was 45.9%.
For `Cc1ccc(/C(CS(=O)(=O)c2ccc(C)cc2)=N\O)cc1`, the growth in assay [1] is 111%; in [2] it was 105%; in assay [3] it was 116%; in assay [4], 103%; in assay [5], 93.6%; in assay [6], 108%. Besides, the growth in [7] is 90.8%; in assay [8], 97.3%; in assay [9] it was 97%; in assay [10], 116%; in assay [11] it was 95.2%; in [12], 99.7%. In addition, the growth in assay [13] was 87.8%; in assay [14], 88%; in assay [15] it was 90.4%; in assay [16], 94.3%; in assay [17], 98.9%; in assay [18], 87.3%. Besides, the growth was 102% in [19] and 103% in assay [20].
`CCCCCCCCCCSC(=N)N` (tested in a mixture with another compound): the growth was 79.6% in [1]; 9.73% (active) in assay [2]; 82.7% in assay [3]; 7.07% (active) in assay [4]; 64.5% in [5]; 79.1% in assay [6]. Besides, the growth in [7] was 94.4%; in assay [8], 83.4%; in assay [9], 99.5%; in assay [10] it was 65.5%; in [11] it was 12%; in assay [12], 3.13% (active). Also, the growth is 91.2% in assay [13]; 75.8% in assay [14]; 31.6% in [15]; 65.5% in [16]; 80.5% in [17]; 9.19% (active) in assay [18]. Further, the results for the growth in assay [19] and in [20] were 48.9% and 72.1%, respectively.
Consider `Oc1ccccc1-c1nnc(Cn2c(Cc3cccc4ccccc34)nc3ccccc32)o1`, for which the growth is 106% in assay [1]; 98.6% in assay [2]; 87.1% in assay [3]; 101% in assay [4]; 108% in assay [5]; 96.6% in assay [6]. Further, the growth is 93.9% in assay [7]; 97.9% in assay [8]; 100% in assay [9]; 96.9% in assay [10]; 94% in assay [11]; 102% in [12]. Further, the growth in assay [13] is 88.8%; in assay [14], 87.1%; in [15], 99.2%; in [16], 89.5%; in [17], 96.3%; in assay [18] it was 88.7%. Besides, the growth in assay [19] is 89.3%; in [20], 103%.
On to `CCCCCCCCCCCC(c1ccccc1)N(C)C` (stereo not given), for which the growth in assay [1] was 104%; in assay [2], 78.9%; in [3] it was 107%; in assay [4] it was 76.7%; in assay [5] it was 92.5%; in [6], 111%. Further, the growth in [7] was 97.9%; in assay [8] it was 103%; in assay [9] it was 103%; in [10], 104%; in assay [11], 95.6%; in assay [12], 86.3%. Besides, the growth in assay [13] was 89.5%; in [14], 95.1%; in assay [15] it was 95.6%; in assay [16] it was 78.1%; in assay [17], 97%; in [18], 94.9%. The growth in assay [19] was 92.7%; in [20], 99%.
On to `O=C(C=P(c1ccccc1)(c1ccccc1)c1ccccc1)c1ccc(Br)cc1`, for which the growth in [1] is 90.5%; in [2], 34.6%; in [3], 85.5%; in assay [4] it was 77.5%; in assay [5] it was 110%; in assay [6] it was 93.5%. Further, the growth was 91.7% in assay [7]; 113% in assay [8]; 102% in assay [9]; 94.1% in assay [10]; 95.2% in assay [11]; 79.1% in [12]. Further, the growth in [13] was 90.9%; in [14], 98.6%; in [15] it was 97.1%; in assay [16], 41.7%; in assay [17], 96.6%; in [18], 67.5%. The growth was 73.4% in [19] and 109% in assay [20].
For the compound `FC(F)(F)c1ccc(-c2ncc(-c3ccc(C(F)(F)F)cc3)c(NCc3cc(C(F)(F)F)cc(C(F)(F)F)c3)n2)cc1`, the growth in [1] was 69.6%; in assay [2], 44.4%; in assay [3], 75.4%; in assay [4], 72.5%; in [5], 66.6%; in assay [6], 69.3%. In addition, the growth was 9.91% (active) in assay [7]; 86.7% in [8]; 87.9% in [9]; 73.8% in [10]; 44.9% in [11]; 76.1% in assay [12]. Moreover, the growth is 72.4% in [13]; 29.1% in assay [14]; 27.1% in assay [15]; 31.4% in assay [16]; 96.9% in [17]; 51.6% in assay [18]. The growth in [19] was 21.5%; in assay [20], 89.5%.
For `O=C(Nc1cccc(Cl)c1)OCC(COC(=O)Nc1cccc(Cl)c1)(COC(=O)Nc1cccc(Cl)c1)[N+](=O)[O-]`, the growth in assay [1] was 44.2%; in assay [2] it was 26.4%; in [3], 59%; in [4], 40.3%; in [5], 57.1%; in assay [6] it was 35.4%. Also, the growth is 20.8% in [7]; 59.5% in assay [8]; 52.3% in assay [9]; 24.4% in assay [10]; 22.6% in assay [11]; 32% in assay [12]. The growth in assay [13] was 49.9%; in assay [14], 42.8%; in assay [15], 34.7%; in assay [16], 24.1%; in assay [17], 44.2%; in assay [18], 31.9%. Further, the growth in assay [19] is 15.6%; in assay [20], 51.1%.
With `Cc1ccc(C)c2c1sc1nc3n[nH]c(N)c3c(=N)n12`, the growth was 111% in assay [1]; 98.3% in [2]; 128% in assay [3]; 101% in assay [4]; 112% in assay [5]; 109% in [6]. The growth is 106% in assay [7]; 101% in assay [8]; 104% in assay [9]; 108% in [10]; 102% in [11]; 111% in assay [12]. The growth in [13] was 88.5%; in assay [14] it was 99%; in assay [15], 100%; in assay [16] it was 85.7%; in [17], 99.3%; in assay [18], 108%. Also, the growth is 96.2% in assay [19] and 106% in assay [20].
For the compound `O=S(=O)(NCl)c1ccccc1`, the growth is 106% in assay [1]; 97.3% in assay [2]; 97.5% in assay [3]; 115% in assay [4]; 109% in [5]; 99.9% in assay [6]. In addition, the growth in assay [7] is 94.3%; in assay [8], 106%; in assay [9], 103%; in assay [10] it was 107%; in assay [11], 102%; in [12], 106%. For the same compound, the growth is 84.3% in [13]; 104% in [14]; 95.9% in [15]; 99.1% in assay [16]; 103% in assay [17]; 106% in assay [18]. The growth in assay [19] and in assay [20] was 97.1% in each case.
On to `Cc1cc(O)c(C2=NN(c3ccc(S(N)(=O)=O)cc3)C(c3ccc(N(C)C)cc3)C2)c(C)c1Cl` (stereo not given), for which the growth in assay [1] was 75.2%; in assay [2], 25%; in [3] it was 157%; in [4] it was 103%; in assay [5] it was 93.4%; in assay [6] it was 72.1%. For the same compound, the growth in [7] is 6.34% (active); in assay [8] it was 91.6%; in assay [9], 97.6%; in [10] it was 89.3%; in assay [11], 80.5%; in [12], 52.7%. Moreover, the growth in assay [13] is 78.7%; in [14], 107%; in assay [15] it was 78.3%; in [16], 13.6%; in assay [17], 79.6%; in assay [18], 64.8%. Further, the growth in [19] was 82.8%; in assay [20], 90.2%.
Turning to `COc1cc(Nc2ccnc(N3CCN(c4ccnc5cc(Cl)ccc45)CC3)n2)cc(OC)c1`, the growth in [1] was 34.1%; in assay [2], 2.73% (active); in assay [3], -4.19% (active); in [4], 18.5%; in assay [5], -18.3% (active); in [6], 27.7%. The growth is -19.2% (active) in assay [7]; -22.1% (active) in assay [8]; 1.09% (active) in [9]; -3.5% (active) in assay [10]; 9.9% (active) in [11]; -15.1% (active) in [12]. Moreover, the growth was -13.9% (active) in assay [13]; 39.1% in assay [14]; 12.6% in assay [15]; 3.31% (active) in assay [16]; -55.2% (active) in [17]; -21.6% (active) in assay [18]. The growth in [19] was 3.24% (active); in assay [20] it was 11.9%.
With `O=C(Nc1ccc(OS(=O)(=O)Cc2ccccc2)cc1)C12CC3CC(CC(C3)C1)C2`, the growth in assay [1] was 87.4%; in assay [2], 13.1%; in assay [3], 91.8%; in assay [4], 78.7%; in assay [5] it was 99%; in [6] it was 84.6%. The growth in assay [7] was 60.3%; in [8], 86.1%; in [9], 99%; in assay [10], 77.4%; in [11] it was 56.8%; in assay [12] it was 9.75% (active). The growth in assay [13] is 114%; in [14] it was 91.4%; in assay [15], 67.7%; in assay [16] it was 55.6%; in assay [17] it was 63.3%; in [18] it was 81.6%. Moreover, the growth is 68% in assay [19] and 103% in assay [20].
